According to PubChem BioAssay AID651956 (Broad Institute, 2012):
Entries with a potency or affinity are not part of this list. Records with an inconclusive call do not appear. The source made the active and inactive calls.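 How the source made its calls: active means in every test run, a fitted half-maximal concentration for signal decrease at or below twice the highest tested concentration; inconclusive means runs disagree, flat 30 to 70% decrease, or poor fit; inactive means the rest.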

Experiment: miR-122 activators in hepatoma reporter cells, dose response, cell-based, Huh7 psiCHECK-miR122, Renilla luciferase, cherry-picked (AID 651956);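 further: Renilla luciferase from a miR-122 sensor reporter so lower signal means miR-122 activation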
Details: 48 h; series mostly up to 35 µM
For `COCC(=O)N(C)C[C@H]1Oc2cc(-c3ccccc3F)ccc2S(=O)(=O)N([C@@H](C)CO)C[C@@H]1C`, the outcome was “inactive”.
In the case of `CNC(=O)C[C@H]1CC[C@@H]2[C@@H](COc3ccc(NC(=O)C(C)C)cc3C(=O)N2C)O1`, the outcome is reported as “inactive”.
With `CN1C(=O)c2cc(NC(=O)c3cccs3)ccc2OC[C@@H]2O[C@@H](CC(=O)O)CC[C@@H]21` the outcome was “inactive”.
In the case of `C/C=C/c1ccc([C@H]2[C@@H](CO)N(C(=O)C3CC3)[C@H]2CNC(=O)NC(C)C)cc1`, the outcome is reported as “inactive”.
In the case of `CCNC(=O)C[C@@H]1CC[C@H]2[C@@H](COc3ccc(NC(=O)Nc4ccc(F)cc4)cc3C(=O)N2C)O1`, the outcome is reported as “inactive”.
For `CN1C(=O)c2cc(NC(=O)Cc3ccccc3)ccc2OC[C@@H]2O[C@@H](CC(=O)O)CC[C@H]21`, the outcome was “inactive”.
For `c1ccc(CCCNCCCn2cnc3c(OCc4ccccc4)ncnc32)cc1`, the outcome was “inactive”.
With `COCC(=O)NC[C@H]1[C@@H](c2ccc(C3=CCCC3)cc2)[C@H](CO)N1C(=O)C1CC1` the outcome was “inactive”.
For `Cc1cc(C)cc(NC(=O)Nc2ccc3c(c2)C(=O)N(C)[C@@H]2CC[C@H](CC(=O)O)O[C@@H]2CO3)c1`, the outcome was “inactive”.
In the case of `COCCNC(=O)C[C@@H]1CC[C@@H]2[C@H](COc3ccc(NS(=O)(=O)c4ccc(Cl)cc4)cc3C(=O)N2C)O1`, the outcome is reported as “inactive”.
With `CC(C)N(C[C@@H]1N[C@@H](CO)[C@@H]1c1ccccc1)S(=O)(=O)c1ccccc1` the outcome was “inactive”.
In the case of `Cc1cccc(NC(=O)C[C@H]2CC[C@H]3[C@@H](COc4ccc(NC(=O)NC(C)C)cc4C(=O)N3C)O2)c1`, the outcome is reported as “inactive”.
With `COC(=O)C[C@H]1CC[C@@H]2[C@@H](COc3ccc(NC(=O)Nc4cccc(F)c4)cc3C(=O)N2C)O1` the outcome was “inactive”.
For `CC(=O)Nc1ccc2c(c1)C(=O)N(C)[C@H]1CC[C@H](CC(=O)Nc3ccccc3Cl)O[C@@H]1CO2`, the outcome was “inactive”.
With `C/C=C/c1ccc([C@H]2[C@@H](CO)N(Cc3ccccn3)[C@@H]2CNC(=O)CC)cc1` the outcome was “inactive”.
In the case of `CC(C)CC#Cc1ccc([C@H]2[C@@H](CO)N3CCCCN(S(=O)(=O)Cc4ccccc4)C[C@H]23)cc1`, the outcome is reported as “inactive”.
With `COCC(=O)Nc1ccc2c(c1)C(=O)N(C)[C@@H]1CC[C@@H](CC(=O)OC)O[C@@H]1CO2` the outcome was “inactive”.
For `COc1cccc(C(=O)N2C[C@H]3[C@@H](c4ccccc42)[C@H](CO)N3C(C)=O)c1`, the outcome was “inactive”.
With `COc1ccc(CN2CCOC2=O)cc1OC` the outcome was “inactive”.
In the case of `CCCC(=O)Nc1ccc2c(c1)C(=O)N(C)[C@@H]1CC[C@@H](CC(=O)NCC(F)(F)F)O[C@H]1CO2`, the outcome is reported as “inactive”.
For `CC(C)NC(=O)Nc1ccc2c(c1)C(=O)N(C)[C@@H]1CC[C@@H](CC(=O)NCC(F)(F)F)O[C@@H]1CO2`, the outcome was “inactive”.
For `C/C=C/c1ccc([C@H]2[C@@H](CO)N(C(C)=O)[C@@H]2CN(C(=O)COC)C(C)C)cc1`, the outcome was “inactive”.
With `O=C(COC(=O)Cc1ccc(S(=O)(=O)N2CCOCC2)s1)Nc1ccc2c(c1)OCO2` the outcome was “inactive”.
For `CCN(CC)S(=O)(=O)c1ccc(NC(=O)Nc2cccc(C(F)(F)F)c2)cc1`, the outcome was “inactive”.
For `CCOC(=O)C1CN(S(=O)(=O)c2ccccc2)CCN1S(=O)(=O)c1ccccc1` (stereo unspecified), the outcome was “inactive”.
In the case of `CC(C)NC(=O)N1C[C@@H]2[C@H](c3ccccc31)[C@H](CO)N2Cc1ccccc1`, the outcome is reported as “inactive”.
